Read-out in assay [1]: xenobiotic metabolism (CYP1A2), CYP1A2 (gene 1544)
The assay can be described thus: CLD_CYP1A2_48hr: CellzDirect (CLD) Gene Expression Assay for xenobiotic metabolism (CYP1A2) at 48 hours (AID 2283703). In outline: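 Primary human hepatocytes from two donor preparations were dosed daily for two days at multiple concentrations in 0.2% DMSO vehicle. CYP1A2 mRNA was measured at 48 hours by chemiluminescent quantitative nuclease protection assay, with gain of signal fitted versus DMSO and cytotoxicity annotated from morphology.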

Read-out in assay [2]: xenobiotic metabolism (CYP1A1), CYP1A1 (gene 1543)
Put plainly: CLD_CYP1A1_48hr: CellzDirect (CLD) Gene Expression Assay for xenobiotic metabolism (CYP1A1) at 48 hours (AID 2283705). In outline:
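Primary human hepatocytes from two donors dosed daily for two days at multiple concentrations, 0.2% DMSO vehicle; CYP1A1 mRNA induction at 48 h by qNPA chemiluminescence. Cytotoxicity noted by phase-contrast morphology.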

Read-out in assay [3]: glucuronosyltransferase (UGT1A1), UGT1A1 (gene 54658)
Put plainly: CLD_UGT1A1_48hr: CellzDirect (CLD) Gene Expression Assay for glucuronosyltransferase (UGT1A1) at 48 hours (AID 2283709).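 Also: actives increase expression relative to DMSO so potency refers to induction.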 The essentials: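 Human primary hepatocytes dosed daily for two days (0.2% DMSO vehicle), harvested at 48 h. UGT1A1 mRNA induction measured by quantitative nuclease protection assay with chemiluminescence; gain of signal versus DMSO; cytotoxicity flagged from morphology.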

Read-out in assay [4]: sulfotransferase (SULT2A), SULT2A1 (gene 6822)
Put plainly: CLD_SULT2A_48hr: CellzDirect (CLD) Gene Expression Assay for sulfotransferase (SULT2A) at 48 hours (AID 2283710).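 Also: hits raise SULT2A1 transcript above the 0.2% DMSO vehicle baseline.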 In outline: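 Primary human hepatocytes (two donor preparations) dosed daily for two days with chemicals at multiple concentrations, vehicle 0.2% DMSO; SULT2A1 mRNA induction at 48 h by quantitative nuclease protection assay, chemiluminescent read-out, fitted for gain of signal versus DMSO.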

A short description of assay [5]: Tanguay_ZF_120hpf_ActivityScore_legacy: (Legacy) Oregon State University Tanguay Lab 120 Hour Post-fertilization zebrafish Assay Score for Activity (AID 2283742).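 As to AC50: dechorionated Tropical 5D wild-type zebrafish embryos held singly per well; static exposure from 6 hpf until 120 hpf at 28 °C.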 In outline:
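Dechorionated Tropical 5D embryos, one per well from 6 hpf, statically exposed to 120 hpf at 28 °C in 0.64% DMSO. Mortality and malformations scored binary by brightfield microscopy; activity score combines 18 endpoints, fitted positively versus DMSO.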

Assay [6] in a line: CLD_ACTIN_48hr: CellzDirect (CLD) Gene Expression Assay for Baseline Control (Actin) at 48 hours (AID 2283702). In outline: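 Primary human hepatocytes (two donor preparations) dosed daily for two days with ToxCast chemicals at multiple concentrations versus 0.2% DMSO vehicle; harvested at 48 h. Actin mRNA measured as a background control by quantitative nuclease protection assay with chemiluminescence.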

The nature of assay [7]: STM_H9_OrnithineISnorm_perc: Stemina devTOX quickPredict H9 human embryonic stem cell (hESC)-based Assay for Ornithine (ORN) Metabolite Biomarker, Normalized (AID 2283712; active = hit-call score of the fitted dose curve at least 0.9, where 1 is the maximum; inactive = score below 0.9;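 also: ornithine released into spent medium during last day measured by mass spectrometry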). The essentials:
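Cells: undifferentiated H9 hESC. Dosing: 72 h, media replaced every 24 h. Sample: final 24-h conditioned media, 40% acetonitrile. Read: UPLC-HRMS ornithine area vs 13C standard, % DMSO control.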

Assay [8] is described as follows: STM_H9_CystineISnorm_perc: Stemina devTOX quickPredict H9 human embryonic stem cell (hESC)-based Assay for Cystine (CYSS) Metabolite Biomarker, Normalized (AID 2283713; active = hit-call score of the fitted dose curve at least 0.9, where 1 is the maximum; inactive = score below 0.9). The essentials:
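Secreted cystine was measured by UPLC-HRMS in H9 hESC medium after 72h compound exposure with 24-hourly replenishment. Values are standard-normalized areas relative to 0.1% DMSO.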

A short description of assay [9]: STM_H9_OrnCyssISnorm_ratio: Stemina devTOX quickPredict H9 human embryonic stem cell (hESC)-based Assay for Ornithine (ORN):Cystine (CYSS) Ratio (AID 2283714). In outline:
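Undifferentiated H9 hESCs exposed 72 h, media and compound replaced every 24 h; final 24-h conditioned media deproteinized and analysed by UPLC-HRMS against C13 spike-ins. Value is the internal-standard-normalized ORN/CYSS ratio versus 0.1% DMSO.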

Read-out in assay [10]: HMG-CoA synthase (HMGCS2), HMGCS2 (gene 3158)
Put plainly: CLD_HMGCS2_48hr: CellzDirect (CLD) Gene Expression Assay for HMG-CoA synthase (HMGCS2) at 48 hours (AID 2283711). The essentials: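 Primary human hepatocytes from two donors dosed daily for two days, 0.2% DMSO vehicle. HMGCS2 mRNA measured 48 h after dosing by quantitative nuclease protection assay with chemiluminescent read-out; induction fitted relative to DMSO, cytotoxicity flagged by microscopy.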

Read-out in assay [11]: organic anion transporter (SLCO1B1), SLCO1B1 (gene 10599)
The assay can be described thus: CLD_SLCO1B1_48hr: CellzDirect (CLD) Gene Expression Assay for organic anion transporter (SLCO1B1) at 48 hours (AID 2283707). In outline:
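Primary human hepatocytes from two donor preparations dosed daily for two days with multiple concentrations, 0.2% DMSO vehicle. SLCO1B1 mRNA at 48 h by quantitative nuclease protection assay, chemiluminescence; gain-of-signal fitted versus DMSO.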

Assay [12] in a line: CEETOX_H295R_MTT_cell_viability: Viability Assessment in the CeeTox HT-H295R MTT Assay (AID 2283718; active = hit-call score of the fitted dose curve at least 0.9, where 1 is the maximum; inactive = score below 0.9;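 as to AC50: curve fitted both ways so AC50 may mark viability loss or gain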). The essentials:
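Human H295R adrenal cells, prestimulated 48 h with 10 uM forskolin, were exposed 48 h to chemicals in 0.1% DMSO. Viability was measured in the same wells by MTT (0.5 mg/ml, 4 h, 37 C), absorbance 570/650 nm, as percent of controls.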

Among the data in PubChem BioAssay (EPA / NIEHS) are AC50 and outcome values, retold here.

One may read the AC50 as the concentration at which the activity in the assay is half-maximal.

Results filed as inconclusive are left out. Activity calls are given as the source filed them. The calls were made as follows, unless noted: active = hit-call score of the fitted dose curve at least 0.9, where 1 is the maximum; inconclusive = response in the unintended direction; inactive = score below 0.9.

On to `O=C(Nc1ccccc1)Nc1ccnc(Cl)c1`, for which the AC50 in assay [1] was 7.3 µM (active); in assay [2], 10.8 µM (active); in [3] it was 6.7 µM (active); in [5] it was 38.6 µM (active). For the same compound, the result in [4] was inactive.

Turning to `CN(C)C(=S)SSC(=S)N(C)C`, in assay [6], the compound was classed as inactive. For the same compound, the concentration at half-maximal activity (AC50) is 34 µM (active) in [1]; 29.7 µM (active) in assay [2]; 17.7 µM (active) in assay [7]; 14.5 µM (active) in assay [8]; 16.2 µM (active) in assay [9]; 9.8 µM (active) in assay [5].

Consider `O=C(O)COc1nc(Cl)c(Cl)cc1Cl`, for which the call in assay [1], in [2], in [3], in [10] and in [5] was inactive.

Take `CCNc1nc(Cl)nc(NC(C)C)n1`: the AC50 in assay [1] was 10.2 µM (active); in assay [2], 20 µM (active); in assay [3] it was 9.63 µM (active); in assay [7], 0.12 µM (active); in [8], 42.3 µM (active); in assay [9], 50 µM (active). Also, the compound was called inactive in assay [11], in assay [4], in [12] and in [5].

For the compound `CC1=C(C(=O)Nc2ccccc2)SCCO1`, the figures for the concentration at half-maximal activity (AC50) in assay [1], in assay [2] and in [5] were 31.1 µM (active), 36.1 µM (active) and 47.7 µM (active), respectively. Moreover, the compound was classed as inactive in assay [3] and in [12].

In the case of `CON(C)C(=O)Nc1ccc(Cl)c(Cl)c1`, the half-maximal activity concentration (AC50) is 1.27 µM (active) in [1]; 3.68 µM (active) in assay [2]; 50 µM (active) in assay [7]; 73.3 µM (active) in assay [8]; 71.7 µM (active) in assay [9]. Also, the outcome in assay [3], in assay [4], in assay [12] and in [5] was inactive.

For `OC(c1ccc(Cl)cc1)(c1cncnc1)c1ccccc1Cl` (stereo unspecified), the call in assay [6], in [2], in assay [3], in [4] and in [5] was inactive. Further, the AC50 is 50 µM (active) in assay [7], 77.7 µM (active) in assay [9] and 77.2 µM (active) in assay [12].

Turning to `N#Cc1cc(Br)c(O)c(Br)c1`, the compound was called inactive in assay [2], in assay [3] and in assay [4]. Further, in [5], the AC50 is 23.8 µM (active).

For `CNC(=S)S`, the compound was classed as inactive in assay [6], in [2], in assay [3], in assay [12] and in [5]. Besides, the half-maximal activity concentration (AC50) in [1] was 20 µM (active).

With `CNC(=O)ON=CC(C)(C)SC`, the result in [6] and in [3] was inactive. Moreover, the AC50 in assay [5] was 0.00317 µM (active).

Turning to `CCOC(=O)CC(SP(=S)(OC)OC)C(=O)OCC` (stereo unspecified), the result in [6], in assay [3], in assay [4] and in assay [12] was inactive. For the same compound, the half-maximal activity concentration (AC50) in [1] is 5.39 µM (active); in [7], 76.9 µM (active); in assay [8] it was 86.9 µM (active); in [9] it was 80.9 µM (active); in [5] it was 29.2 µM (active).

Turning to `CCc1nn(C)c(C(=O)NCc2ccc(C(C)(C)C)cc2)c1Cl`, the concentration at half-maximal activity (AC50) in assay [2] is 8.98 µM (active); in assay [4], 20 µM (active); in assay [7] it was 1.84 µM (active); in assay [8] it was 1.82 µM (active); in assay [9], 1.55 µM (active); in [5], 2.81 µM (active).

`COC(=O)N(OC)c1ccccc1COc1ccn(-c2ccc(Cl)cc2)n1`: the AC50 is 0.54 µM (active) in assay [1]; 1.9 µM (active) in assay [2]; 9.28 µM (active) in [4]; 0.85 µM (active) in assay [7]; 0.743 µM (active) in assay [8]; 0.806 µM (active) in [9]. For the same compound, the AC50 in assay [5] was 0.409 µM (active). In addition, the result in assay [11] and in assay [10] was inactive.
